PubChem BioAssay
Unmarked numbers belong to inactive results. Active and inactive are the calls of the source.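 Rule for the calls: active = inhibition above the hit cutoff set in the earlier primary screen (cut at about 27% in these data); inactive = the rest.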

target: Protein phosphatase methylesterase 1 (Homo sapiens) (UniProt Q9Y570); assay: PME-1 inhibitor activity retest, confirmation, biochemical, fluorescence polarization, FP-Rh probe, triplicate (AID 2171); conditions: recombinant PME-1, FP-Rh probe fluorescence polarization; at 5.9 µM; hits give high values;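 note: 0% = enzyme with DMSO and 100% = wells lacking PME-1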
Sequence (Q9Y570 whole entry, looked up): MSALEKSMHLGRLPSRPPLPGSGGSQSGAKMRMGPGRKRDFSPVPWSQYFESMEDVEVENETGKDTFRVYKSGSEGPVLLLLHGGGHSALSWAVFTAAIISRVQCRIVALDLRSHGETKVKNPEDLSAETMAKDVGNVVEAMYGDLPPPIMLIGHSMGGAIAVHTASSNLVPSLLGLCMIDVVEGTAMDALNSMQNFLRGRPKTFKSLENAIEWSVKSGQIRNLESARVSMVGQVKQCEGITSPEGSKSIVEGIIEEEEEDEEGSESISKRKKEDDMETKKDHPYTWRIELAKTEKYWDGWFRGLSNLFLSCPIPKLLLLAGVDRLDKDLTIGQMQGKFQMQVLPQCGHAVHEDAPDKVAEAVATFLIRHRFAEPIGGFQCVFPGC

Structure (SMILES)	inhibition
Nc1[nH]n(-c2ccccc2)c(=O)c1N=Nc1ccc2c(c1)OCCO2	34.5% (active)
Cn1c(=O)c(C#N)c(-c2ccc(F)cc2)c2cc(C(=O)c3cc(Cl)cc(Cl)c3O)cnc21	59.1% (active)
Cc1ccccc1NC1=C/C(=N\S(=O)(=O)c2cccs2)c2ccccc2C1=O	38.4% (active)
Oc1nc(Nc2ccccc2)sc1/C=C1\C=Nc2ccccc21	-2.4%
Cc1cccnc1Nc1nc(-c2ccc(O)c(O)c2)cs1	14.8%
CC(=O)Oc1ccc2c(c1)Oc1cc(OC(C)=O)ccc1C21OC(=O)c2ccccc21	148% (active)
Cc1ccc(N/N=C(\C#N)C(N)=S)c(C)c1	57.9% (active)
CCCCNc1c2c3c(cccc3n(C)c1=O)C(=O)c1ccccc1-2	71.1% (active)
O=C(N/N=C\c1ccc(COc2ccc([N+](=O)[O-])cc2)o1)c1cccc(Cl)c1	9.99%
COC(=O)c1ccc(NC(=O)Nc2ccc(OC)cc2)cc1	23.2%
Nc1ccc2nc(-c3cccc(-c4nc5ccc(N)cc5[nH]4)c3)[nH]c2c1	94.1% (active)
COc1ccc2[nH]c3c(N4CCc5ccccc5C4)ncnc3c2c1	30.2% (active)
O=[N+]([O-])c1cc(S(=O)(=O)Nc2cccc(C(F)(F)F)c2)ccc1-n1nnc2ccccc21	18.7%
CC(C)Oc1ccc(S(=O)(=O)N2CCCCC2)cc1NC(=O)CN1C(=O)NC(C)(c2ccccc2)C1=O (stereo not given)	42.6% (active)
O=C1C=C(N2CCCCC2)c2ccccc2C1=O	43% (active)
O=C(O)c1ccccc1Nc1cccc(OCc2ccc3ccccc3n2)c1	20%
O=C(c1ccccc1F)N1CCN(Cc2nc3sc4c(c3c(=O)[nH]2)CCCC4)CC1	19.9%
O=C(O)c1ccc(N/N=C/c2cn(Cc3ccccc3F)c3ccccc23)cc1	93.4% (active)
O=C(N/N=C/c1c[nH]c2ccccc12)c1cc(-c2ccc3ccccc3c2)n[nH]1	10.8%
O=C(CN1CCN(S(=O)(=O)c2ccc(Br)cc2)CC1)N/N=C/c1cc([N+](=O)[O-])ccc1Cl	21%

Structure (SMILES)	inhibition
CCOc1cccc(/C=C/c2ccc3cccc(O)c3n2)c1O	26.6% (active)
S=C(NCCNC(=S)Nc1ccccc1)Nc1ccccc1	19.9%
COCCCNc1c2c3c(cccc3[nH]c1=O)C(=O)c1ccccc1-2	133% (active)
O=C(CCCSc1ccccc1)Nc1nc(-c2ccco2)c(-c2ccco2)s1	6.79%
Cn1c2ccccc2c2cc(/C=N/NC(=O)c3cc(O)ccc3O)ccc21	40.5% (active)
CC1=NN(c2ccc(C)c(C)c2)C(=O)C1C(c1cccc(O)c1)C1C(=O)N(c2ccc(C)c(C)c2)N=C1C (stereo not given)	15.3%
O=C1C2=C(Nc3ccccc3SC2c2ccco2)c2ccccc21 (stereo not given)	5.92%
Cc1ccc(-c2nc(Nc3ccc(O)cc3)c3ccccc3n2)cc1	6.25%
CCN(CC)C(=O)C1c2ccccc2Oc2ccccc21	7.22%
CCOC(=O)CSc1nc2cc3c(cc2cc1C#N)OCCO3	20.1%
COC(=O)c1ccc(C2Nc3cccc4cccc(c34)N2)cc1	51.9% (active)
CN(C)S(=O)(=O)c1cccc(NC(=S)NNC(=O)c2cc3ccccc3cc2O)c1	-1.97%
O=C(O)COc1ccccc1/C=N/Nc1ccc(S(=O)(=O)Nc2ccc(Cl)cc2)cc1[N+](=O)[O-]	62.7% (active)
COc1cc2c(C#N)c(N3CCN(c4ccccc4OC)CC3)nc(N)c2c(N)n1	78% (active)
O=C(O)c1ccc(N=Nc2c(O)[nH]c3cc(Cl)ccc23)cc1	116% (active)
Cc1ccc(NC(=O)COc2cccc(/C=C3\SC(=S)N(CCC(=O)O)C3=O)c2)cc1Cl	26%
CCO[C@@H]1OC(C(=O)N2CCN(Cc3ccccc3)CC2)=C[C@H](c2cn(C(C)=O)c3ccccc23)[C@H]1CCCO	75.4% (active)
Cc1ccc(NS(=O)(=O)c2cccc(C(=O)N3CCN(c4ncccn4)CC3)c2)cc1	9.07%
Oc1ccc(N=Cc2ccc(-c3cccs3)s2)cc1	23.3%
CCN1C(=O)/C(=C2/Sc3ccccc3N2CC)S/C1=N\c1ncn[nH]1	42.6% (active)
